# Test results: the supplement of paper PMC12669032
# Where “and” joins values, the source holds several entries; their conditions need not be identical. Equal values may be shown once. Values without a mark were called inactive.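 The calls were made as follows: active = AUC reduced over 20% with Padj below 0.05 in at least 2 of 3 replicates; inactive = otherwise.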
# Test system: Bacteroides dorei
# Assay: growth AUC relative to DMSO control (median of replicates) (fraction); higher = more growth (less inhibition), active = hit call of the paper
# Conditions: 20 µM; 24 h
# Method in brief: (§1)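 OD600 was recorded every hour for 24 h in anaerobic monocultures of gut bacteria kept at 37 °C in mGAM, seeded at OD600 0.05 and given 20 µM compound in 1% DMSO. The area under each growth curve was scaled to the plate median of solvent-only wells, or to row and column medians for the industrial chemical plate. Before this step, the minimum OD was set to 0. Reported values are medians of three biological replicates run on separate days.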
row,SMILES,growth AUC
1,COP(N)(=O)SC (stereo not drawn),1.01
2,COc1cc(OC)n2nc(S(=O)(=O)Nc3c(Cl)ccc(C)c3Cl)nc2n1,1.06
3,CC(C)N(C(=O)SCC(Cl)=C(Cl)Cl)C(C)C,0.955
4,O=S(=O)(c1ccc(O)cc1)c1ccc(O)cc1,1.01
5,CN(C)NC(=O)CCC(=O)O,1.04
6,CCN(CC)c1nc(C)cc(OP(=S)(OC)OC)n1,1
7,Clc1cccc(Cl)c1Cl,0.997
8,CCN(CC)C(=S)[S-].O.O.O.[Na+],0.978
9,C#CCC1=C(C)C(OC(=O)C2C(C=C(C)C)C2(C)C)CC1=O (stereo not drawn),0.964
10,CCOc1ccccc1OS(=O)(=O)NC(=O)Nc1nc(OC)cc(OC)n1,1.05
11,CNC(=O)Oc1cc(C)cc(C(C)C)c1,0.973
12,CCCCN(CC)c1c([N+](=O)[O-])cc(C(F)(F)F)cc1[N+](=O)[O-],1.01
13,O=C(O)CCl,0.982
14,CC[C@H](C)[C@H]1O[C@]2(C=C[C@@H]1C)C[C@@H]1C[C@@H](C/C=C(\C)[C@@H](O[C@H]3C[C@H](OC)[C@@H](O[C@H]4C[C@H](OC)[C@@H](NC)[C@H](C)O4)[C@H](C)O3)[C@@H](C)/C=C/C=C3\CO[C@@H]4[C@H](O)C(C)=C[C@@H](C(=O)O1)[C@]34O)O2.O=C(O)c1ccccc1,0.0271 (active)
15,CON(C)C(=O)Nc1ccc(Cl)c(Cl)c1,1.04
16,CCCCOC(=O)[C@@H](C)Oc1ccc(Oc2ccc(C#N)cc2F)cc1,0.969
17,Clc1cc(Cl)c(Cl)c(Cl)c1,0.957
18,CN(C)C(=O)Nc1cccc(C(F)(F)F)c1,0.991
19,CN(C)C(=O)Nc1cccc(OC(=O)NC(C)(C)C)c1,0.977
20,CCOP(=O)(NC(C)C)Oc1ccc(SC)c(C)c1 (stereo not drawn),0.877

row,SMILES,growth AUC
1,ClCC(Br)CBr (stereo not drawn),0.974
2,O=[N+]([O-])c1c(Cl)c(Cl)cc(Cl)c1Cl,1.01
3,CCS(=O)c1c(C#N)nn(-c2c(Cl)cc(C(F)(F)F)cc2Cl)c1N (stereo not drawn),1.01
4,CNC(=O)Oc1cccc2c1OC(C)(C)C2O (stereo not drawn),1.02
5,CCOP(=O)(SC(C)CC)N1CCSC1=O (stereo not drawn),1
6,CCOP(=O)(OCC)ON1C(=O)c2cccc3cccc(c23)C1=O,0.754 (active)
7,O=C(O)C(F)(F)C(F)(F)C(F)(F)C(F)(F)C(F)(F)C(F)(F)F,1.01
8,O=S1OC[C@@H]2[C@H](CO1)[C@]1(Cl)C(Cl)=C(Cl)[C@@]2(Cl)C1(Cl)Cl (stereo partly drawn),0.965 and 0.954
9,O=C(O)c1ccccc1C(=O)Nc1cccc2ccccc12,1.02
10,CCCCN(CCCC)SN(C)C(=O)Oc1cccc2c1OC(C)(C)C2,0.981
11,C[n+]1ccc(-c2cc[n+](C)cc2)cc1.O.[Cl-].[Cl-],0.996
12,CCC(C)(CC)c1cc(NC(=O)c2c(OC)cccc2OC)on1,1.03
13,CNC(=O)Oc1cc(C)c(SC)c(C)c1,0.971
14,COC(=O)C(C)(Cl)Cl,1.02
15,Cc1cc(Cl)ccc1N=CN(C)C,1
16,Nc1cc(Cl)cc(Cl)c1,1.03
17,CCCCCCCCCc1ccc(O)cc1,1.01
18,COc1c(Cl)ccc(Cl)c1Cl,0.995
19,CC(C)(C)c1cc([N+](=O)[O-])cc([N+](=O)[O-])c1O,0.931

# Test system: Bacteroides stercoris
# Assay: as above
# Conditions: 20 µM; 24 h
# Method in brief: as §1
row,SMILES,growth AUC
1,COP(N)(=O)SC (stereo not drawn),1.1
2,COc1cc(OC)n2nc(S(=O)(=O)Nc3c(Cl)ccc(C)c3Cl)nc2n1,0.969
3,CC(C)N(C(=O)SCC(Cl)=C(Cl)Cl)C(C)C,0.955
4,O=S(=O)(c1ccc(O)cc1)c1ccc(O)cc1,0.977
5,CN(C)NC(=O)CCC(=O)O,1.01
6,CCN(CC)c1nc(C)cc(OP(=S)(OC)OC)n1,0.927
7,Clc1cccc(Cl)c1Cl,0.945
8,CCN(CC)C(=S)[S-].O.O.O.[Na+],1.08
9,C#CCC1=C(C)C(OC(=O)C2C(C=C(C)C)C2(C)C)CC1=O (stereo not drawn),1.01
10,CCOc1ccccc1OS(=O)(=O)NC(=O)Nc1nc(OC)cc(OC)n1,0.901
11,CNC(=O)Oc1cc(C)cc(C(C)C)c1,0.938
12,CCCCN(CC)c1c([N+](=O)[O-])cc(C(F)(F)F)cc1[N+](=O)[O-],1
13,O=C(O)CCl,1.07
14,CC[C@H](C)[C@H]1O[C@]2(C=C[C@@H]1C)C[C@@H]1C[C@@H](C/C=C(\C)[C@@H](O[C@H]3C[C@H](OC)[C@@H](O[C@H]4C[C@H](OC)[C@@H](NC)[C@H](C)O4)[C@H](C)O3)[C@@H](C)/C=C/C=C3\CO[C@@H]4[C@H](O)C(C)=C[C@@H](C(=O)O1)[C@]34O)O2.O=C(O)c1ccccc1,0.00403 (active)
15,CON(C)C(=O)Nc1ccc(Cl)c(Cl)c1,0.954
16,CCCCOC(=O)[C@@H](C)Oc1ccc(Oc2ccc(C#N)cc2F)cc1,0.973
17,Clc1cc(Cl)c(Cl)c(Cl)c1,0.887
18,CN(C)C(=O)Nc1cccc(C(F)(F)F)c1,0.911
19,CN(C)C(=O)Nc1cccc(OC(=O)NC(C)(C)C)c1,1.4
20,CCOP(=O)(NC(C)C)Oc1ccc(SC)c(C)c1 (stereo not drawn),0.92

row,SMILES,growth AUC
1,ClCC(Br)CBr (stereo not drawn),0.996
2,O=[N+]([O-])c1c(Cl)c(Cl)cc(Cl)c1Cl,1.19
3,CCS(=O)c1c(C#N)nn(-c2c(Cl)cc(C(F)(F)F)cc2Cl)c1N (stereo not drawn),1.04
4,CNC(=O)Oc1cccc2c1OC(C)(C)C2O (stereo not drawn),1.06
5,CCOP(=O)(SC(C)CC)N1CCSC1=O (stereo not drawn),1.07
6,CCOP(=O)(OCC)ON1C(=O)c2cccc3cccc(c23)C1=O,0.482 (active)
7,O=C(O)C(F)(F)C(F)(F)C(F)(F)C(F)(F)C(F)(F)C(F)(F)F,1
8,O=S1OC[C@@H]2[C@H](CO1)[C@]1(Cl)C(Cl)=C(Cl)[C@@]2(Cl)C1(Cl)Cl (stereo partly drawn),0.913 and 0.734
9,O=C(O)c1ccccc1C(=O)Nc1cccc2ccccc12,1.18
10,CCCCN(CCCC)SN(C)C(=O)Oc1cccc2c1OC(C)(C)C2,0.913
11,C[n+]1ccc(-c2cc[n+](C)cc2)cc1.O.[Cl-].[Cl-],0.996
12,CCC(C)(CC)c1cc(NC(=O)c2c(OC)cccc2OC)on1,1.04
13,CNC(=O)Oc1cc(C)c(SC)c(C)c1,0.912
14,COC(=O)C(C)(Cl)Cl,1
15,Cc1cc(Cl)ccc1N=CN(C)C,0.985
16,Nc1cc(Cl)cc(Cl)c1,1.33
17,CCCCCCCCCc1ccc(O)cc1,0.0469 (active)
18,COc1c(Cl)ccc(Cl)c1Cl,1.19
19,CC(C)(C)c1cc([N+](=O)[O-])cc([N+](=O)[O-])c1O,1.03
